# From the supplement of paper PMC10849652
# About 8,800 targets were measured; listed, in parts, are those with a hit and a random draw of the rest. About 0.5% of all pairs of compound and target were hits. Unmarked numbers belong to inactive results.
# Columns and labels:
# Assay in all cases: log2 fold change, soluble protein after heating vs DMSO (PISA); higher = thermal stabilisation; K562 lysate, 10 uM; active = over 0.2 and 3.5 SD of the protein, either way, in both replicates (recomputed)
# lapatinib = compound: CS(=O)(=O)CCNCc1ccc(-c2ccc3ncnc(Nc4ccc(OCc5cccc(F)c5)c(Cl)c4)c3c2)o1 [lapatinib]
# Outline: (§1)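 Log-two fold change in thermal stability relative to solvent controls is reported from duplicates. For each sample, crude K562 extract from dounce-homogenised pellets in PBS pH 7.4 with 1 mM MgCl2, at 1 mg/mL protein, was treated with 10 μM compound for 30 min. Aliquots heated for 3 min across 48°C-58°C were pooled, brought to 0.5% NP-40 at 4°C and cleared at 21,000xg for 90 min. The supernatant was quantified by TMTpro 16plex LC-MS/MS with channel sums equalised.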
# pictilisib = compound: CS(=O)(=O)N1CCN(Cc2cc3nc(-c4cccc5[nH]ncc45)nc(N4CCOCC4)c3s2)CC1 [pictilisib]
# Outline: as §1
# crizotinib = compound: C[C@@H](Oc1cc(-c2cnn(C3CCNCC3)c2)cnc1N)c1c(Cl)ccc(F)c1Cl [crizotinib]
# Outline: as §1
# [1] = compound: C[C@H](C1=CC=C(C=C1)C(=O)NC2=C3C=CNC3=NC=C2)N
# Outline: as §1
# duvelisib = compound: C[C@H](Nc1ncnc2nc[nH]c12)c1cc2cccc(Cl)c2c(=O)n1-c1ccccc1 [duvelisib]
# Outline: as §1
# gandotinib = compound: Cc1cc(Nc2cc(CN3CCOCC3)c3nc(C)c(Cc4ccc(Cl)cc4F)n3n2)n[nH]1 [gandotinib]
# Outline: as §1
# tozasertib = compound: Cc1cc(Nc2cc(N3CCN(C)CC3)nc(Sc3ccc(NC(=O)C4CC4)cc3)n2)n[nH]1 [tozasertib]
# Outline: as §1
# doramapimod = compound: Cc1ccc(-n2nc(C(C)(C)C)cc2NC(=O)Nc2ccc(OCCN3CCOCC3)c3ccccc23)cc1 [doramapimod]
# Outline: as §1
# bafetinib = compound: Cc1ccc(NC(=O)c2ccc(CN3CC[C@H](N(C)C)C3)c(C(F)(F)F)c2)cc1Nc1nccc(-c2cncnc2)n1 [bafetinib]
# Outline: as §1
# [2] = compound: Cc1cccc(CC(=O)N2CCc3c2ccc(-c2cn(C)c4ncnc(N)c24)c3F)n1
# Outline: as §1
# nilotinib = compound: Cc1cn(-c2cc(NC(=O)c3ccc(C)c(Nc4nccc(-c5cccnc5)n4)c3)cc(C(F)(F)F)c2)cn1 [nilotinib]
# Outline: as §1
# [3] = compound: Cc1nc(Nc2n[nH]c3c2CN(C(=O)N[C@H](CN(C)C)c2ccccc2)C3(C)C)c2sccc2n1
# Outline: as §1
# dasatinib = compound: Cc1nc(Nc2ncc(C(=O)Nc3c(C)cccc3Cl)s2)cc(N2CCN(CCO)CC2)n1 [dasatinib]
# Outline: as §1
# [4] = compound: Cc1ncc(-c2ccnc(Nc3ccc(S(C)(=O)=O)cc3)n2)n1C(C)C
# Outline: as §1
# [5] = compound: Cn1cc(-c2ccc3c(c2)CCN3C(=O)Cc2cccc(C(F)(F)F)c2)c2c(N)ncnc21
# Outline: as §1
# quisinostat = compound: Cn1cc(CNCC2CCN(c3ncc(C(=O)NO)cn3)CC2)c2ccccc21 [quisinostat]
# Outline: as §1
# tipifarnib = compound: Cn1cncc1[C@@](N)(c1ccc(Cl)cc1)c1ccc2c(c1)c(-c1cccc(Cl)c1)cc(=O)n2C [tipifarnib]
# Outline: as §1
# [6] = compound: NC(=O)Nc1cc(-c2cccc(F)c2)sc1C(=O)N[C@H]1CCCNC1
# Outline: as §1
# [7] = compound: NC(=O)c1cnc(N[C@@H]2CCCC[C@@H]2N)nc1Nc1cccc(-n2nccn2)c1
# Outline: as §1
# [8] = compound: NC1(c2ccc(-c3nc4ccn5c(=O)[nH]nc5c4cc3-c3ccccc3)cc2)CCC1
# Outline: as §1
# Chain of UniProt Q9NPR9 (Q9NPR9 whole entry, looked up): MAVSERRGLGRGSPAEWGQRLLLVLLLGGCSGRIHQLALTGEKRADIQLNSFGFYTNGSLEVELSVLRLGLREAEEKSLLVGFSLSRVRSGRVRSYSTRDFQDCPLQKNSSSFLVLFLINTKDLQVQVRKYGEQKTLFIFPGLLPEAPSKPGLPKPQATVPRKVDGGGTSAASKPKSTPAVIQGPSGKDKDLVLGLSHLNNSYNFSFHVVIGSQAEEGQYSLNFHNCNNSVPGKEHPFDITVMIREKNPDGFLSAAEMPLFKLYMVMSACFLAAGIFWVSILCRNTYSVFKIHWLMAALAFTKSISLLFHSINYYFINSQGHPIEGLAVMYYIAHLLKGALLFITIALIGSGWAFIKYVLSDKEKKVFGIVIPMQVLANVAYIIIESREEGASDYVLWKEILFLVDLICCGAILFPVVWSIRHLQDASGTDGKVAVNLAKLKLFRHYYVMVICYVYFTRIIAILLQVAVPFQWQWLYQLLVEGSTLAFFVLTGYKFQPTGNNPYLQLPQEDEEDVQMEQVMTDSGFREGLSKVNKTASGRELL
# Chain of UniProt Q58FG1 (Q58FG1 whole entry, looked up): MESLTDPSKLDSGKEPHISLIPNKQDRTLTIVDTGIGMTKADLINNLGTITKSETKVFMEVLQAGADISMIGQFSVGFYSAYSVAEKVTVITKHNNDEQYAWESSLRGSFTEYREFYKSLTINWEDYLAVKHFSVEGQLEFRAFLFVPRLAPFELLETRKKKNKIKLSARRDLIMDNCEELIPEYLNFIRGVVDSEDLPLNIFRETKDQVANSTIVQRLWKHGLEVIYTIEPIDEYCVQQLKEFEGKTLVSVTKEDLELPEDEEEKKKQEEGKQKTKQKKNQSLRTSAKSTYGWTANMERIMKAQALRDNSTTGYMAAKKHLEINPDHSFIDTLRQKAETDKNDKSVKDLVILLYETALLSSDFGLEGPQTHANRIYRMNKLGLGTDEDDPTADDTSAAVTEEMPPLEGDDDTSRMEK
# Chain of UniProt Q7Z5Y7 (Q7Z5Y7 whole entry, looked up): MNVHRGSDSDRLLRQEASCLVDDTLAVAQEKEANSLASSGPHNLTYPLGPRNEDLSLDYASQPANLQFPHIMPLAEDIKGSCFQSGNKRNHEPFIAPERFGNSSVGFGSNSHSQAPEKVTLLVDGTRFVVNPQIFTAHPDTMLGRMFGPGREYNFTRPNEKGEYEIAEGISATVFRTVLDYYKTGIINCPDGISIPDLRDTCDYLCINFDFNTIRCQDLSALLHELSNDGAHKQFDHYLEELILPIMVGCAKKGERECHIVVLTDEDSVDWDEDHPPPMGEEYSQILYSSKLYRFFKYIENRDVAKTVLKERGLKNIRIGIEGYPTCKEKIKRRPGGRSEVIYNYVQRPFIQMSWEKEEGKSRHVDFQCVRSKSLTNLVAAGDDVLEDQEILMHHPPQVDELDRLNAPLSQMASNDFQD
# Chain of UniProt Q75QN2 (Q75QN2 whole entry, looked up): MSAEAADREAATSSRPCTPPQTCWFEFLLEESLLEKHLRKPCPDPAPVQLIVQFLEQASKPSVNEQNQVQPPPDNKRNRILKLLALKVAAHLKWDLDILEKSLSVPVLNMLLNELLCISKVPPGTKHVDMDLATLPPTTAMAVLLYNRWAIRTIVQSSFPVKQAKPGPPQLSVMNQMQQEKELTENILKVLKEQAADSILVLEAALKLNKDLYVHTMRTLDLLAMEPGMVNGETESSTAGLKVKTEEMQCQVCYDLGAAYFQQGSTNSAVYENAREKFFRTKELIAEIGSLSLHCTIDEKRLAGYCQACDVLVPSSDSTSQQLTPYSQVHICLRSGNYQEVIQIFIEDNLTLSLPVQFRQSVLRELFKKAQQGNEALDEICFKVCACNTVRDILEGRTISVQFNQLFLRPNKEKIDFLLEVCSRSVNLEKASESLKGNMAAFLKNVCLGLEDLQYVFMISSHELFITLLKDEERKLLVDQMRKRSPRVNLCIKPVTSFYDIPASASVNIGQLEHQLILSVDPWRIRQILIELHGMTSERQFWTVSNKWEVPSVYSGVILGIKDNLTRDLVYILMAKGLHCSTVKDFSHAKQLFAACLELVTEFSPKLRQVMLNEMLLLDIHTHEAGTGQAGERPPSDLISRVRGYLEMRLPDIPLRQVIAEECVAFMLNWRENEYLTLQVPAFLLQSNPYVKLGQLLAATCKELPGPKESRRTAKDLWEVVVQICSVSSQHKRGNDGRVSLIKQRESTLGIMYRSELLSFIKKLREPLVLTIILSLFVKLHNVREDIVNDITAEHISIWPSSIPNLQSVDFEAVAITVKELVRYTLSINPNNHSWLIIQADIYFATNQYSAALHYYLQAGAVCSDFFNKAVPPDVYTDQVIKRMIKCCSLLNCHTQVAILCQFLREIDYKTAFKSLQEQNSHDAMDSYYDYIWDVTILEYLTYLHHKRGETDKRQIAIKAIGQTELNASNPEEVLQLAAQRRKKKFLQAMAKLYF
# Chain of UniProt Q9BUE6 (Q9BUE6 whole entry, looked up): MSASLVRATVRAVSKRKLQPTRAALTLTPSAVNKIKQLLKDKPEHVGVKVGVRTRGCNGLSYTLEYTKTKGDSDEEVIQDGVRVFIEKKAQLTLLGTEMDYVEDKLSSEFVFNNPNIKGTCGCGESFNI
# Chain of UniProt Q969S8 (Q969S8 whole entry, looked up): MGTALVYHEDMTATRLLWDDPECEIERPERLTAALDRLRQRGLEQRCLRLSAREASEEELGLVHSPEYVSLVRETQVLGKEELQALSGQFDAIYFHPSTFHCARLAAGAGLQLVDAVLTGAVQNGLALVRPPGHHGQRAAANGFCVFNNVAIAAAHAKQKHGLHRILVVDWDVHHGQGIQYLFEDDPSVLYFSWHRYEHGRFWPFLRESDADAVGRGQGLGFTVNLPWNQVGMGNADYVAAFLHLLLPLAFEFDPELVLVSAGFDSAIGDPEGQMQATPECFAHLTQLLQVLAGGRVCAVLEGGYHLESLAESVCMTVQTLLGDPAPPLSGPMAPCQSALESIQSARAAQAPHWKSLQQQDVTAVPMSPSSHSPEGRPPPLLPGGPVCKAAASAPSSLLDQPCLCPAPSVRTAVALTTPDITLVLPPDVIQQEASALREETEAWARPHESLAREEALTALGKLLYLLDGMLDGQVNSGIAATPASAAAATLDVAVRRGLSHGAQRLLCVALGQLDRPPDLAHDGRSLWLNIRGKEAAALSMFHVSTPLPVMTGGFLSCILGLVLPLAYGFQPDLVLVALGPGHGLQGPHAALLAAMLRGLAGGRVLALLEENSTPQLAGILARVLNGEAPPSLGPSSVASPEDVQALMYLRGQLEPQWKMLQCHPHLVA
# Chain of UniProt Q96SY0 (Q96SY0 whole entry, looked up): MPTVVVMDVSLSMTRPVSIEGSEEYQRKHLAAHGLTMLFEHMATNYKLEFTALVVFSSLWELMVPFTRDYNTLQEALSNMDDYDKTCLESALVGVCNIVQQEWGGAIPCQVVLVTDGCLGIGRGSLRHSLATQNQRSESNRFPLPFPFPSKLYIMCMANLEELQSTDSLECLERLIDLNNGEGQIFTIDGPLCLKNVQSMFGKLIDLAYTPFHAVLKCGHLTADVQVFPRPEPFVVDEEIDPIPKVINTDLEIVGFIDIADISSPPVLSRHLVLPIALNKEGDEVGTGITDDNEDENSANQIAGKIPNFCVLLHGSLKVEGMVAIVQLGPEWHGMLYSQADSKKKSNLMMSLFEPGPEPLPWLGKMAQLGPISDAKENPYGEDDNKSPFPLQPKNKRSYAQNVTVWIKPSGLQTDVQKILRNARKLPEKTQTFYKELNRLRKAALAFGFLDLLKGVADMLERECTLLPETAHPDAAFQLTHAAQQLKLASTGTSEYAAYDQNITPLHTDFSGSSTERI
# Chain of UniProt Q03013 (Q03013 whole entry, looked up): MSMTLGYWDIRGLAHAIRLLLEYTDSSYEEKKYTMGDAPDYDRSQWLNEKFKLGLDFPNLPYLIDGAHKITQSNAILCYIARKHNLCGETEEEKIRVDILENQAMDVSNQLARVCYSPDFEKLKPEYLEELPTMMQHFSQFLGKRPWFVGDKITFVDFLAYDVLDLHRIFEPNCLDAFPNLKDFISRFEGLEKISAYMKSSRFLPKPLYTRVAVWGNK
# Chain of UniProt Q9P2X3 (Q9P2X3 whole entry, looked up): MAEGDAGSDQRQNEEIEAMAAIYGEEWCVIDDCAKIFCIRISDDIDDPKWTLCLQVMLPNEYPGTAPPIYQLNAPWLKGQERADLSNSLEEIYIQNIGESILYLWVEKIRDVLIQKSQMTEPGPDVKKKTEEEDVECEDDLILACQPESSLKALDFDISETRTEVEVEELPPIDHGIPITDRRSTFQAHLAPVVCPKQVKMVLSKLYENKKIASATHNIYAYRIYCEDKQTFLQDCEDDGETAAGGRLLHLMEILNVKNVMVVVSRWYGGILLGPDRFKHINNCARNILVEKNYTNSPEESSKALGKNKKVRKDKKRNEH
# Chain of UniProt Q9BVP2 (Q9BVP2 whole entry, looked up): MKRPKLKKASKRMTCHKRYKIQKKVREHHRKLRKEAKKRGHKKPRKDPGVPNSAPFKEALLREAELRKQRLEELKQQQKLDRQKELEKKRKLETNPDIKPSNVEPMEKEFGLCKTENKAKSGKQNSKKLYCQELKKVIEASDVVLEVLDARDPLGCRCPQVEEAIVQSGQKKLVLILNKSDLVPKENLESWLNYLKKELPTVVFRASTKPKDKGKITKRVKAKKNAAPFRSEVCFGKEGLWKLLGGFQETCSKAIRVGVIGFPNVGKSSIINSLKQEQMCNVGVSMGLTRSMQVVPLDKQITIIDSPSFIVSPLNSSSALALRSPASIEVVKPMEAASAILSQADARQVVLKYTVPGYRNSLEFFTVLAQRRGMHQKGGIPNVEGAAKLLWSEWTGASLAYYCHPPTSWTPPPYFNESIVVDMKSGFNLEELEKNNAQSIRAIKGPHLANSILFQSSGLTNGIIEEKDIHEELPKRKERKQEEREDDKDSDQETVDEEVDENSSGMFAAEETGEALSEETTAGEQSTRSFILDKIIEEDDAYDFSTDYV
Target,log2 fold change (lapatinib),log2 fold change (pictilisib),log2 fold change (crizotinib),log2 fold change [1],log2 fold change (duvelisib),log2 fold change (gandotinib),log2 fold change (tozasertib),log2 fold change (doramapimod),log2 fold change (bafetinib),log2 fold change [2],log2 fold change (nilotinib),log2 fold change [3],log2 fold change (dasatinib),log2 fold change [4],log2 fold change [5],log2 fold change (quisinostat),log2 fold change (tipifarnib),log2 fold change [6],log2 fold change [7],log2 fold change [8]
INTS14 (UniProt Q96SY0),0,0.016,0.005,0.038,0.012,-0.035,-0.011,-0.012,0.009,-0.027,0.024,0.023,-0.038,-0.023,-0.004,-0.018,-0.004,-0.01,-0.026,-0.011
HAUS3 (UniProt Q68CZ6),-0.011,-0.001,-0.084,0.013,-0.042,-0.059,0.014,-0.034,-0.11,0.079,0.02,-0.027,-0.075,0.008,0.003,-0.059,-0.045,0.017,-0.015,-0.038
INTS5 (UniProt Q6P9B9),-0.688,0.018,-0.082,0.048,-0.022,-0.235,0.009,-0.002,-0.092,0.054,0.11,-0.093,-0.012,0.062,0.055,-0.002,0.294,0.043,-0.064,0.081
HDAC10 (UniProt Q969S8),-0.101,-0.019,-0.015,-0.042,-0.014,0.029,0.068,-0.046,0.035,0.061,-0.009,0.023,-0.104,0.032,0.144,0.245,-0.123,0.092,0.111,-0.001
IMPACT (UniProt Q9P2X3),0.012,0.044,0.083,0.077,-0.015,0.065,0.026,-0.044,-0.098,-0.096,0.087,-0.066,0.013,-0.687 (active),0.04,-0.103,-0.13,0.11,0.071,0.087
HIST2H2AA3 (UniProt Q6FI13),0.001,-0.016,0.049,0.555 (active),-0.044,-0.143,0.022,-0.088,0.159,-0.171,0.135,-0.098,0.081,0.035,-0.041,0.064,0.058,0.076,0.01,0.048
INTS8 (UniProt Q75QN2),0.028,0.104,-0.046,0.015,-0.051,-0.163,0.04,0.021,-0.142,0.036,0.035,0.044,-0.072,0.049,0.021,0.003,-0.009,0.067,-0.035,-0.029
ISCA1 isoform 2 (UniProt Q9BUE6),0.054,-0.08,-0.011,0.343 (active),0.012,-0.132,-0.004,0.011,0.067,-0.223,0.043,0.251,0,0.111,-0.002,0.025,0.026,-0.05,-0.007,0.013
GNL3 (UniProt Q9BVP2),-0.058,-0.018,-0.134,0.097,0.004,-0.115,-0.013,0.039,-0.128,-0.031,0.008,-0.022,-0.005,0.029,-0.003,-0.164,0.013,0.038,0.022,-0.031
HNRNPDL (UniProt O14979),0.04,-0.002,-0.005,0.016,0.04,-0.025,-0.056,0.104,0.072,-0.035,-0.208,0.036,0.016,-0.018,-0.005,0.074,-0.002,-0.062,-0.008,0.004
HACE1 (UniProt Q8IYU2),-0.05,0.005,0.026,-0.491 (active),0.033,0.302,-0.036,0.015,-0.036,0.426,-0.027,0.043,-0.154,0.035,-0.084,0.061,-0.175,0.181,0.028,-0.02
HSP90AA4P (UniProt Q58FG1),-0.035,-0.129,-0.032,-0.464 (active),0.011,0.042,0.08,-0.034,-0.235,0.128,-0.157,0.052,0.029,-0.062,0.038,-0.145,0.01,-0.065,-0.047,-0.024
GSTM4 (UniProt Q03013),-0.091,0.073,-0.006,-0.118,-0.034,0.011,-0.12,0.076,0.029,0.051,-0.163,0.019,-0.047,0.054,0.118,0.163,0.008,-0.003,0.024,-0.032
HAUS6 (UniProt Q7Z4H7),0.001,-0.028,-0.029,-0.054,0.006,-0.041,0.046,-0.009,0.051,0.104,-0.022,-0.008,-0.057,0.022,0.038,-0.066,0.053,0.035,-0.055,-0.004
HMGCS1 (UniProt Q01581),0.077,0.018,0.001,-0.031,0.003,0.006,-0.006,0.036,0.013,-0.004,0.003,-0.015,0.02,0.012,-0.005,-0.007,0.001,-0.016,-0.008,-0.018
HARS (UniProt P12081),0.008,0.01,-0.009,0.028,0.014,-0.052,0.006,0.003,0.015,-0.01,0.031,0.003,-0.006,-0.015,0.008,-0.021,0.019,-0.019,0.005,0.021
KEAP1 (UniProt Q14145),-0.005,-0.023,-0.007,0,0.026,0.019,-0.017,0.01,0,0.008,-0.01,0.01,-0.023,-0.014,-0.044,-0.078,-0.02,0.011,0.022,-0.002
GLUL (UniProt P15104),0.04,0.015,0.066,0.213 (active),0.019,-0.093,-0.026,0.014,0.013,-0.147,-0.008,-0.012,0.054,-0.026,-0.002,0.071,0.027,-0.032,0.009,-0.003
HEATR3 (UniProt Q7Z4Q2),-0.003,0,-0.074,-0.006,-0.005,-0.078,-0.021,0.027,-0.064,0.031,0.023,-0.021,-0.042,-0.031,0.062,-0.078,0.019,0.033,-0.015,0.001
GPR108 (UniProt Q9NPR9),0.022,0.03,-0.01,-0.121,-0.043,0.237 (active),0.024,0.04,0.044,-0.043,0.044,0.033,-0.035,0.011,-0.057,-0.063,-0.088,-0.013,0.046,-0.002
KCTD20 (UniProt Q7Z5Y7),-0.064,0.039,-0.077,0.006,-0.082,0.006,-0.119,-0.01,0.007,-0.005,0.054,-0.021,-0.096,0.074,0.039,-0.138,-0.028,0.109,0.089,-0.007
"HDLBP, A0A024R4E5",0.005,-0.017,-0.028,0.002,-0.003,-0.03,0.006,0.018,-0.049,0.013,-0.011,0.006,-0.038,0.014,0.015,-0.076,0.001,0.018,-0.002,-0.022
KCT2 (UniProt Q8NC54),-0.005,-0.018,0.048,-0.331 (active),0.018,0.277 (active),0.005,-0.028,-0.023,0.099,-0.034,0.008,0.025,-0.025,0.043,0.031,0.001,0.024,0.051,0.005
GSTZ1 (UniProt G3V4T6),0,0.04,-0.015,-0.067,0.028,0.061,0.004,-0.035,-0.071,0.146,0.026,0.009,-0.024,-0.016,0.083,0.016,0.014,0.029,-0.012,-0.007
